From PubChem BioAssay (NCATS)
Results filed as inconclusive are left out. Where a call stands in place of a potency, no number is given. Activity calls are given as the source filed them. The call rests on the fitted dose curve; in most records, active means well fitted inhibition curve with a large enough effect; inconclusive means small, poorly fitted or top-dose-only effect; inactive means flat fitted curve, though single readings scatter.

What was measured:
Assay in all cases: qHTS profiling for inhibitors of Plasmodium falciparum proliferation (AID 504749); further: nearly all actives have a fitted effect of over 60% in size
Conditions in all cases: P. falciparum in erythrocytes, SYBR Green DNA, 72 h; series mostly up to 28.7 µM
[1] = test system: P93_24
Procedure, shortened: (§1)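 SYBR Green fluorescence of parasite DNA, read after lysis and overnight dark incubation, measured growth over 72 h in erythrocyte culture at 0.3% parasitemia and 2.5% hematocrit. Data normalised to DMSO and 0.29 uM artemisinin, with plate-drift correction.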

[2] = test system: P94_40
Procedure, shortened: as §1

[3] = test system: PAD
Procedure, shortened: as §1

[4] = test system: PC15
Procedure, shortened: as §1

[5] = test system: PC26
Procedure, shortened: as §1

[6] = test system: PC49
Procedure, shortened: as §1

[7] = test system: SC27B
Procedure, shortened: as §1

[8] = test system: TAB109
Procedure, shortened: as §1

[9] = test system: TAB165
Procedure, shortened: as §1

[10] = test system: TAB113
Procedure, shortened: as §1
Potency means the concentration at half of the fitted maximal effect.

Cc1cccc(C)c1NC(=O)CN1CCCC1
Potency [1]: inactive | Potency [2]: inactive | Potency [3]: inactive | Potency [4]: inactive | Potency [5]: inactive | Potency [6]: inactive | Potency [7]: inactive | Potency [8]: inactive | Potency [9]: inactive

CC1(COc2ccc(CC3SC(=O)NC3=O)cc2)CCCCC1 (centres undefined)
Potency [1]: inactive | Potency [2]: inactive | Potency [3]: inactive | Potency [4]: inactive | Potency [5]: inactive | Potency [6]: inactive | Potency [7]: inactive | Potency [8]: inactive | Potency [10]: inactive | Potency [9]: inactive

CC(=O)NO
Potency [1]: inactive | Potency [2]: inactive | Potency [3]: inactive | Potency [4]: inactive | Potency [5]: inactive | Potency [6]: inactive | Potency [7]: inactive | Potency [8]: inactive | Potency [10]: inactive | Potency [9]: inactive

O=S(=O)(O)c1ccc(O)cc1
Potency [1]: inactive | Potency [2]: inactive | Potency [3]: inactive | Potency [4]: inactive | Potency [5]: inactive | Potency [6]: inactive | Potency [7]: inactive | Potency [8]: inactive | Potency [10]: inactive | Potency [9]: inactive

C/C=C/C=N/NC(=O)c1ccncc1
Potency [1]: inactive | Potency [2]: inactive | Potency [3]: inactive | Potency [4]: inactive | Potency [5]: inactive | Potency [6]: inactive | Potency [7]: inactive | Potency [8]: inactive | Potency [10]: inactive | Potency [9]: inactive

CC(=O)Nc1ccc(OC(=O)c2ccccc2OC(C)=O)cc1
Potency [1]: inactive | Potency [2]: inactive | Potency [3]: inactive | Potency [4]: inactive | Potency [5]: inactive | Potency [6]: inactive | Potency [7]: inactive | Potency [8]: inactive | Potency [10]: inactive | Potency [9]: inactive

CC(=O)OC[C@H]1O[C@@H](n2ncc(=O)[nH]c2=O)[C@H](OC(C)=O)[C@@H]1OC(C)=O
Potency [1]: inactive | Potency [2]: inactive | Potency [3]: inactive | Potency [4]: inactive | Potency [5]: inactive | Potency [6]: inactive | Potency [7]: inactive | Potency [8]: inactive | Potency [9]: inactive

O=C1C(=O)c2ccccc2C(O)=C1C1CCC(c2ccc(Cl)cc2)CC1 (centres undefined)
Potency [1]: 4 nM (active) | Potency [2]: 7.1 nM (active) | Potency [3]: 4.5 nM (active) | Potency [4]: 4.5 nM (active) | Potency [5]: 5.7 nM (active) | Potency [6]: 5 nM (active) | Potency [7]: 0.7 nM (active) | Potency [8]: 2.5 nM (active) | Potency [10]: 2 nM (active) | Potency [9]: 10 nM (active)

CCCCCCCCOc1ccc(C(=O)c2ccccc2)c(O)c1
Potency [1]: inactive | Potency [2]: inactive | Potency [3]: inactive | Potency [4]: inactive | Potency [5]: inactive | Potency [6]: inactive | Potency [7]: inactive | Potency [8]: inactive | Potency [10]: inactive | Potency [9]: inactive

CCNC(=O)/C=C/c1cccc(Br)c1
Potency [1]: inactive | Potency [2]: inactive | Potency [3]: inactive | Potency [4]: inactive | Potency [5]: inactive | Potency [6]: inactive | Potency [7]: inactive | Potency [10]: inactive

CCOC(=O)Nc1ccc2c(c1)N(C(=O)CCN1CCOCC1)c1ccccc1S2
Potency [1]: inactive | Potency [2]: inactive | Potency [3]: inactive | Potency [4]: inactive | Potency [5]: inactive | Potency [6]: inactive | Potency [7]: inactive | Potency [8]: inactive | Potency [10]: inactive | Potency [9]: inactive

CCCCCCCCNC(C)C(O)c1ccc(SC(C)C)cc1 (centres undefined)
Potency [1]: 891 nM (active) | Potency [2]: 447 nM (active) | Potency [3]: 398 nM (active) | Potency [4]: 355 nM (active) | Potency [5]: 849 nM (active) | Potency [6]: 794 nM (active) | Potency [7]: 1120 nM (active) | Potency [8]: 1000 nM (active) | Potency [10]: 355 nM (active) | Potency [9]: 794 nM (active)

NC(=O)n1c(O)c(C(=O)c2cccs2)c2cc(Cl)ccc21
Potency [1]: inactive | Potency [2]: inactive | Potency [3]: inactive | Potency [4]: inactive | Potency [5]: inactive | Potency [6]: inactive | Potency [7]: inactive | Potency [8]: inactive | Potency [10]: inactive | Potency [9]: inactive

CCNC(=O)NCc1cccc(Cl)c1
Potency [1]: inactive | Potency [2]: inactive | Potency [3]: inactive | Potency [4]: inactive | Potency [5]: inactive | Potency [6]: inactive | Potency [7]: inactive | Potency [8]: inactive | Potency [10]: inactive | Potency [9]: inactive

CC(=O)Nc1ccc(CC(=O)O)cc1
Potency [1]: inactive | Potency [2]: inactive | Potency [3]: inactive | Potency [4]: inactive | Potency [5]: inactive | Potency [6]: inactive | Potency [7]: inactive | Potency [8]: inactive | Potency [10]: inactive | Potency [9]: inactive

O=C(Nc1ncc([N+](=O)[O-])s1)c1cccs1
Potency [1]: inactive | Potency [2]: inactive | Potency [3]: inactive | Potency [4]: inactive | Potency [5]: inactive | Potency [6]: inactive | Potency [7]: inactive | Potency [8]: inactive | Potency [10]: inactive | Potency [9]: inactive

Cc1c(-c2ccccc2)oc2c(C(=O)OCCN3CCCCC3)cccc2c1=O
Potency [1]: inactive | Potency [2]: inactive | Potency [3]: inactive | Potency [4]: inactive | Potency [5]: inactive | Potency [6]: inactive | Potency [7]: inactive | Potency [8]: inactive | Potency [10]: inactive | Potency [9]: inactive

OCc1ccccn1
Potency [1]: inactive | Potency [2]: inactive | Potency [3]: inactive | Potency [4]: inactive | Potency [5]: inactive | Potency [6]: inactive | Potency [7]: inactive | Potency [8]: inactive | Potency [10]: inactive | Potency [9]: inactive

O=C(O)C1(C(=O)O)CCC1.[NH2-].[NH2-].[Pt+2]
Potency [1]: inactive | Potency [2]: inactive | Potency [3]: inactive | Potency [4]: inactive | Potency [5]: inactive | Potency [6]: inactive | Potency [7]: inactive | Potency [8]: inactive | Potency [10]: inactive | Potency [9]: inactive

COc1cc(C(=S)N2CCOCC2)ccc1O
Potency [1]: inactive | Potency [2]: inactive | Potency [3]: inactive | Potency [4]: inactive | Potency [5]: inactive | Potency [6]: inactive | Potency [7]: inactive | Potency [8]: inactive | Potency [9]: inactive

FC(F)(F)C(F)(F)C(F)(F)C(F)(F)C(F)(F)C(F)(F)C(F)(F)C(F)(F)Br
Potency [1]: inactive | Potency [2]: inactive | Potency [3]: inactive | Potency [4]: inactive | Potency [5]: inactive | Potency [6]: inactive | Potency [7]: inactive | Potency [8]: inactive | Potency [10]: inactive | Potency [9]: inactive

O=C1C(CCS(=O)c2ccccc2)C(=O)N(c2ccccc2)N1c1ccccc1 (centres undefined)
Potency [1]: inactive | Potency [2]: inactive | Potency [3]: inactive | Potency [4]: inactive | Potency [5]: inactive | Potency [6]: inactive | Potency [7]: inactive | Potency [8]: inactive | Potency [10]: inactive | Potency [9]: inactive

N=C(N)N1CCc2ccccc2C1
Potency [1]: inactive | Potency [2]: inactive | Potency [3]: inactive | Potency [4]: inactive | Potency [5]: inactive | Potency [6]: inactive | Potency [7]: inactive | Potency [8]: inactive | Potency [10]: inactive | Potency [9]: inactive

COc1ccc(CN(CCN(C)C)c2ncccn2)cc1
Potency [1]: 7940 nM (active) | Potency [2]: inactive | Potency [3]: inactive | Potency [4]: inactive | Potency [5]: inactive | Potency [6]: inactive | Potency [7]: inactive | Potency [8]: inactive | Potency [10]: inactive | Potency [9]: inactive

c1ccc(CC2=NCCN2)cc1
Potency [1]: inactive | Potency [2]: inactive | Potency [3]: inactive | Potency [4]: inactive | Potency [5]: inactive | Potency [6]: inactive | Potency [7]: inactive | Potency [8]: inactive | Potency [10]: inactive | Potency [9]: inactive

Cc1cccc(C)c1NC(=O)c1ccccc1C(=O)O
Potency [1]: inactive | Potency [2]: inactive | Potency [3]: inactive | Potency [4]: inactive | Potency [5]: inactive | Potency [6]: inactive | Potency [7]: inactive | Potency [8]: inactive | Potency [10]: inactive | Potency [9]: inactive

CCN(CC)CCNC(=O)c1cc(Br)c(N)cc1OC
Potency [1]: inactive | Potency [2]: inactive | Potency [3]: inactive | Potency [4]: inactive | Potency [5]: inactive | Potency [6]: inactive | Potency [7]: inactive | Potency [8]: inactive | Potency [10]: inactive | Potency [9]: inactive

CC[C@H](c1ccc(O)cc1)[C@@H](CC)c1ccc(O)cc1
Potency [1]: inactive | Potency [2]: inactive | Potency [3]: inactive | Potency [4]: inactive | Potency [5]: inactive | Potency [6]: inactive | Potency [7]: inactive | Potency [8]: inactive | Potency [10]: inactive | Potency [9]: inactive

CC(C)(C)NC[C@H](O)COc1nsnc1N1CCOCC1
Potency [1]: 3550 nM (active) | Potency [2]: 3160 nM (active) | Potency [3]: 6310 nM (active) | Potency [4]: 2240 nM (active) | Potency [5]: 12000 nM (active) | Potency [7]: 12600 nM (active) | Potency [8]: 5010 nM (active) | Potency [10]: 6310 nM (active) | Potency [9]: 5010 nM (active)
